The entries come from a sample that favours hits as a whole.
14-3-3g Raf: alters human 14-3-3 gamma binding to Raf peptide | P61981 | FP, 14-3-3gamma / TMR-pS259-Raf peptide binding | inhibition, % at 40 µM | hit rate 0.19% among 160,000; in the data active = inhibition above about 30%
Target sequence (P61981 whole entry, looked up): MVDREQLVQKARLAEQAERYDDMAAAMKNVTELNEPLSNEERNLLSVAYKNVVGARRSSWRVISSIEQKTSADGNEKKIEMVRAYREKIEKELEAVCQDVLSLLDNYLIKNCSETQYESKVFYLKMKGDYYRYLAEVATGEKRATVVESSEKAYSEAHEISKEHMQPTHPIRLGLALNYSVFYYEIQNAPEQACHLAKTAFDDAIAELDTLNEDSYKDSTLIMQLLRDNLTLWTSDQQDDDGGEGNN
Large screens that a line does not name were inactive.

CC(=O)N1CCc2cc(Br)cc(S(=O)(=O)N(C)Cc3ccccc3)c21	none
CCOc1ccc(CNC(=O)c2cc(-c3ccccn3)nc3ccc(S(=O)(=O)N4CCOCC4)cc23)cc1	none
O=C(O)c1cc(N2C(=O)c3ccc([N+](=O)[O-])c4c([N+](=O)[O-])ccc(c34)C2=O)ccc1O	none
COc1ccc(S(=O)(=O)N=C2C=C(Nc3ccc(O)cc3)C(=O)c3ccccc32)cc1	none
CCSc1sc(CC)cc1C1C(C(=O)Nc2cccc(C)n2)=C(C)NC2=C1C(=O)CC(c1ccccc1)C2 (centres undefined)	none
CCC(=O)Nc1cccc(-c2cn3cccc(C)c3n2)c1	14-3-3g Raf 31
COc1cc(NS(=O)(=O)c2ccc(C)cc2)c2ncccc2c1	none
COC(=O)c1ccc(Nc2cc(N3CCCCC3C)c3noc4c3c2C(=O)c2ccccc2-4)cc1 (centres undefined)	none
COc1ccccc1N1C(=O)C2C(C(C)=O)=NN(c3ccccc3)C2C1=O (centres undefined)	none
CCOc1ccc(S(=O)(=O)N=C2C=C(Nc3ccc(OC)cc3)C(=O)c3ccccc32)cc1	none
CCOC(=O)CN=C1CC(C)(C)CC2=C1Sc1ncnc(OC)c1N2	14-3-3g Raf 81
CCc1ccc(S(=O)(=O)N=C2C=C(Nc3ccccc3)C(=O)c3ccccc32)cc1	none
COC(=O)c1ccc2c(=O)n(CCC3=CCCCC3)c(SCc3cccnc3)nc2c1	none
CC(=O)N1c2ccc(S(=O)(=O)CCC(=O)Nc3ccc(Br)cc3C)cc2CC1C (centres undefined)	none
Cn1ccnc1SCC(=O)c1ccc(Cl)cc1	none
Cc1cccc(C)c1N1C(=O)c2ccc([N+](=O)[O-])c3c([N+](=O)[O-])ccc(c23)C1=O	none
Cc1ccc(CNC(=O)Cn2c(=O)n(CCc3ccccc3)c(=O)c3c(C)c(C)sc32)cc1	none
CCCc1ccc(O)c(N=Cc2cc(Br)cc(OCC)c2O)c1	none
Cc1cccn2cc(-c3cccc(NC(=O)CC(C)C)c3)nc12	none
O=C(C[n+]1ccc2ccccc2c1)c1ccc2c(c1)Cc1ccccc1-2	none
CCc1ccc(-c2csc(Nc3ccc(C)cn3)n2)cc1	none
CCC(=O)Nc1sc2c(c1C(=O)Nc1ccccc1C(=O)OC)CCC(C(C)(C)C)C2 (centres undefined)	none
O=C1c2ccc([N+](=O)[O-])c3c([N+](=O)[O-])ccc(c23)C(=O)N1c1ccc(O)cc1	14-3-3g Raf 43
CCOC(=O)C1=C(C)NC2=C(C(=O)CC(C)(C)C2)C1c1ccccn1 (centres undefined)	none
CCOC(=O)c1[nH]c2ccc(I)cc2c1CCN1C(=O)c2ccccc2C1=O	none
N#Cc1cc([N+](=O)[O-])ccc1Sc1ccc([N+](=O)[O-])cc1C#N	none
CC1CCC2C(=O)N(c3ccc(N(C)C4CCCCC4)c([N+](=O)[O-])c3)C(=O)C2C1 (centres undefined)	none
O=C(CCCCCl)c1ccc2c(c1)Cc1ccccc1-2	none
COc1ccc(C(=O)Nc2cccnc2)cc1OC	14-3-3g Raf 46.9
O=C(Nc1cccc(N=Cc2c(O)ccc3cc([N+](=O)[O-])ccc23)c1)c1ccc(F)cc1	none
Cc1ccc(-n2ncc3c(=O)[nH]c(SCC(=O)Nc4ccc5c(c4)OCCO5)nc32)cc1C	none
CCOc1ccc(NC2=CC(=NS(=O)(=O)c3ccc(CC)cc3)c3ccccc3C2=O)cc1	none
O=C1Sc2ccc(S(=O)(=O)N3CCOCC3)c3cccc1c23	none
O=C(c1ccccc1F)N1CCN(c2ccc(F)cc2)CC1	none
O=C(Nc1cccc(Cl)c1)C1(S(=O)(=O)c2ccc(Cl)cc2)CC1	none
Cc1cc2ccccc2c(=O)n1CC(=O)N1CCOCC1	none
CC(=O)[C@]1(O)Cc2c(O)c3c(c(O)c2[C@@H](O[C@H]2C[C@H](N)[C@H](O)[C@H](C)O2)C1)C(=O)c1ccccc1C3=O	14-3-3g Raf 117
Cc1ccccc1Cn1c(CCNC(=O)c2ccc(F)cc2)nc2ccccc21	14-3-3g Raf 32
CCOc1cc([N+](=O)[O-])cc(C=Nc2cccc(NC(=O)c3ccccc3)c2)c1O	none
COC(=O)C1=C(C)N(C)C(C)=C(C(=O)OC)C1c1ccc(C(F)(F)F)cc1	none
CCN1C2=C(C(=O)CC(C)(C)C2)C(c2ccc(O)c(Cl)c2)C2=C1CC(C)(C)CC2=O	none
CCOC(=O)c1ccc(NC2=CC(=NS(=O)(=O)c3ccc(OC)cc3)c3ccccc3C2=O)cc1	14-3-3g Raf 81.7
COc1ccccc1C1Nc2ccc(C(=O)O)cc2C2C=CCC21 (centres undefined)	none
O=C(C[n+]1ccc2ccccc2c1)c1ccccc1	14-3-3g Raf 45
C=C(C)Cn1c(-c2ccc(N)cc2)nc2ccccc21	none
COc1ccccc1NC(=O)c1cc(-c2ccccc2)nc2c(C)cccc12	none
O=C(NCc1cccnc1)c1cc(S(=O)(=O)N2CCOCC2)ccc1F	none
O=C(Nc1cccc(N=Cc2c(O)ccc3cc([N+](=O)[O-])ccc23)c1)c1ccccc1	14-3-3g Raf 32
COC(=O)C1=C(C)NC2=C(C(=O)CC(C)(C)C2)C1c1cc([N+](=O)[O-])ccc1Cl (centres undefined)	none
COCCCNC(=O)c1cccn2c(=O)c3cc4ccccc4cc3nc12	none
C1COCCOCCN(CCOCCOCCN2CCOCCOCCOCCOCC2)CCOCCO1	none
Cc1c(C(=O)NCc2ccccc2)oc2ccc(S(=O)(=O)N3CCC(C)CC3)cc12	none
O=C(NCc1ccccn1)c1cc(S(=O)(=O)N2CCOCC2)ccc1F	14-3-3g Raf 113.6
CCOc1cccc(NC(C)=O)c1	none
CC(=O)N1c2ccccc2NC2=C(C(=O)CC(c3cccs3)C2)C1c1ccc(F)cc1 (centres undefined)	none
COc1ccc(N=Cc2cc(Br)ccc2O)c(OC)c1	none
COCCOC(=O)C1=C(C)NC(=O)NC1c1c(OC)ncnc1OC (centres undefined)	none
C=CCSc1nnc(Cc2cc(=O)[nH]c(=O)[nH]2)n1-c1ccc(Cl)cc1	none
CCOC(=O)c1ccc2c(c1)C1C=CCC1C(C(=O)O)N2 (centres undefined)	none
CCCSc1nnc2c(n1)OC(C)Nc1ccccc1-2 (centres undefined)	none
CC1CC(=O)N(c2ccc(N(C)Cc3ccccc3)c([N+](=O)[O-])c2)C1=O (centres undefined)	none
CC1(C)OC(c2cccc([N+](=O)[O-])c2)Nc2ccccc21 (centres undefined)	none
CCS(=O)(=O)N1N=C(c2ccc(NS(C)(=O)=O)cc2)CC1c1ccc(C)cc1 (centres undefined)	none
CCCCn1c(CCNC(=O)c2ccc(F)cc2)nc2ccccc21	none
O=C(O)c1ccc2c(c1)C1C=CCC1C(C(=O)O)N2 (centres undefined)	14-3-3g Raf 36.3
O=C(NCCc1ccccc1)c1cccn2c(=O)c3cc(Cl)ccc3nc12	none
Cc1ccc(C)c(Cn2c(CCNC(=O)c3ccc(F)cc3)nc3ccccc32)c1	none
CC(=O)Oc1ccc(OC(C)=O)c2c1C(=O)c1ccccc1C2=O	14-3-3g Raf 69.1
CC1=C(C(=O)OCCC#N)C(c2cccc(Br)c2)NC(=O)N1 (centres undefined)	none
Cc1c(C(=O)NCc2ccccn2)oc2ccc(S(=O)(=O)N3CCOCC3)cc12	14-3-3g Raf 128.7
Cc1nc2nc(-c3ccccc3)[nH]n2c(=O)c1Cc1ccccc1	none
O=C(NCc1cccs1)c1cc(S(=O)(=O)N2CCOCC2)ccc1F	none
C=CCOc1ccc(C2C(C(=O)OCC)=C(C)N=C3SCCC(=O)N32)cc1 (centres undefined)	none
NS(=O)(=O)c1ccc(CCNC(=O)c2cccn3c(=O)c4cc5ccccc5cc4nc23)cc1	14-3-3g Raf 91
COc1cccc2c1C(=O)c1c(O)c3c(c(O)c1C2=O)C[C@@](O)(C(=O)CO)C[C@@H]3O[C@H]1C[C@H](N)[C@H](O)[C@H](C)O1	14-3-3g Raf 57.3
O=C(CN1C(=O)c2ccccc2S1(=O)=O)NC1CC1	none
